Results on 19 molecules are retold here after the supplement of paper PMC9801561.
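Note: biolog PM4 phosphorus and sulfur plates, tetrazolium violet dye reduction read in the OmniLog every 15 min, kinetic curves scored by DuctApe, each plate run in triplicate.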

The test system of one experiment is Escherichia coli Nissle 1917. The experiment can be described thus: DuctApe activity index of respiration/growth curve (0 no growth to 9 maximum) (index 0-9); higher = more growth / nutrient utilisation, active = 3 or more; extreme values may be limits of the assay. The note with it: nutrient role: sole nitrogen source (pyruvate carbon); incubation: 48 h, 37 °C.
As to `N[C@H](CO)C(=O)O` [D-Serine], the DuctApe activity index is 7.67 (active).
Regarding `NC(=O)NC1NC(=O)NC1=O` (centres undefined) [Allantoin], the DuctApe activity index was 1.67 (inactive).
On to `N[C@@H]1C(O)O[C@H](CO)[C@@H](O)[C@@H]1O` (stereo partly drawn) [D-Mannosamine], for which the DuctApe activity index is 1.67 (inactive).
On to `C[C@H](N)C(=O)NCC(=O)O`, for which the DuctApe activity index is 8 (active).
With `NC(=O)CC[C@H](N)C(=O)O` [L-Glutamine], the DuctApe activity index was 8.33 (active).
Turning to `NCCN` [Ethylenediamine], the DuctApe activity index was 0 (inactive).
In the case of `N[C@H]1C(O)O[C@H](CO)[C@H](O)[C@@H]1O` (stereo partly drawn) [D-Galactosamine], the DuctApe activity index was 0 (inactive).
With `CC(C)[C@H](N)C(=O)O` [L-Valine], the DuctApe activity index was 4 (active).
Turning to `OC[C@H]1O[C@@H](n2cnc3c(O)nc(O)nc32)[C@H](O)[C@@H]1O` [Xanthosine], the DuctApe activity index is 4 (active).
With `C[C@H](N)C(=O)N[C@@H](CCC(=O)O)C(=O)O`, the DuctApe activity index is 8.33 (active).

Still in this experiment, the particulars now being: nutrient role: sole phosphorus source (pyruvate carbon); incubation: 48 h, 37 °C.
As to `O=C(O)COP(=O)(O)O` [Phospho-Glycolic acid], the DuctApe activity index is 8.67 (active).
`Nc1ncnc2c1ncn2[C@@H]1O[C@@H]2COP(=O)(O)O[C@H]2[C@H]1O` [Adenosine 3`,5`-Cyclic Monophosphate]: the DuctApe activity index was 6.67 (active).
Consider `O=C(O)[C@H](O)[C@@H](O)[C@H](O)[C@H](O)COP(=O)(O)O` [6-Phospho-Gluconic acid], for which the DuctApe activity index was 9 (active).
With `O=P(O)(O)OC(CO)CO` [b-Glycerol Phosphate], the DuctApe activity index was 8.67 (active).
Consider `C[C@@H](OP(=O)(O)O)[C@H](N)C(=O)O` [O-Phospho-L-Threonine], for which the DuctApe activity index was 8.67 (active).
Regarding `Nc1ncnc2c1ncn2[C@@H]1O[C@H](CO)[C@@H](O)[C@H]1OP(=O)(O)O` [Adenosine 2`-Monophosphate], the DuctApe activity index is 9 (active).

Still in this experiment, the particulars now being: nutrient role: sole sulfur source (pyruvate carbon); incubation: 48 h, 37 °C.
Consider `NCCS(=O)(=O)O` [Taurine], for which the DuctApe activity index was 8 (active).
On to `CC(=O)N[C@@H](CS)C(=O)O` [N-Acetyl-L-Cysteine], for which the DuctApe activity index is 0.333 (inactive).
`C[C@H](CCC(=O)NCCS(=O)(=O)O)[C@H]1CC[C@H]2[C@@H]3[C@H](O)C[C@@H]4C[C@H](O)CC[C@]4(C)[C@H]3C[C@H](O)[C@]12C` [Taurocholic acid]: the DuctApe activity index was 4 (active).
